From PubChem BioAssay (NCATS) come the findings set out here.

SMILES strings stand for the structures. Inconclusive results are not listed. Calls of active or inactive are those of the source. Unless noted, calls come from the whole dose curve; as a rule, active = well fitted curve in the direction sought with a large enough effect; inconclusive = small, poorly fitted or top-dose-only effect, or another doubt; inactive = no such curve, though single readings can be large; an effect the other way counts as inactive or inconclusive.

Experiment [1] has as its target Cytochrome P450 3A4 (Homo sapiens) (UniProt P08684). The experiment is described as follows: qHTS Assay for Inhibitors and Substrates of Cytochrome P450 3A4 (AID 884). Note: % is set by controls: 0 for no effect and ±100 for the full control effect; nearly all actives have a fitted effect of over 50% in size. In short, it runs like this:
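20 nM human CYP3A4 with 25 uM Luciferin-PPXE (at KM) in 200 mM KPO4, preincubated 10 min with compound; NADPH regeneration started a 60 min RT reaction. Luciferin detected by luminescence, normalized to 57 uM ketoconazole as full inhibition.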
In general terms: Quantitative high-throughput screening tests each substance at several concentrations.

The nature of experiment [2]: Confirmation and Secondary Assay for Modulators of Hemoglobin Beta Chain Splicing at IVS2 654 locus (AID 910).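 Note: HeLa cells stably carrying EGFP split by mutant beta-globin IVS2-654 intron; per-well total GFP intensity by laser scanning cytometry after 2-day treatment; % of control where 0% means no effect.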 The procedure, abridged:
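Readout: per-well total peak green fluorescence (488 nm ex, 500–520 nm em) from objects 5–250 µm, reflecting correct splicing of an EGFP-654 reporter. Compounds were applied for 2 days at 37 °C to overnight-plated HeLa EGFP-654 cells; controls were DMSO and 500 nM IVS2-654 PNA.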

Experiment [3] can be described thus: Confirmation and Secondary Assay for Modulators of Hemoglobin Beta Chain Splicing at IVS2 705 locus (AID 930).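 Note: HeLa cells stably expressing the EGFP-705 splicing reporter; GFP fluorescence per well restored by corrected splicing of the IVS2-705 intron in EGFP; % of control where 0% means no effect.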 In short, it runs like this: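 Secondary splice-site specificity test uses HeLa expressing CMV-driven EGFP interrupted by IVS2-705; cells were treated 2 days at 37C with 500 nM antisense PNA as positive control.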
Experiment [4] is described as follows: qHTS Assay for Lipid Storage Modulators (AID 1519; calls by dose curve; for activity change, negative = inhibition: % is set by controls: 0 for no effect and ±100 for the full control effect). The note with it: Drosophila S3 cells, BODIPY lipid droplet/cell ratio, laser cytometry, cells loaded with oleic acid; for activity change, negative = inhibition: at 57.5 µM (top of the series). In short, it runs like this:
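Cells seeded at 5,000 per well were treated with compounds over a concentration series and loaded with oleic acid (400 uM, as added). Lipid droplet fluorescence (488 nm excitation, 500-530 nm channel) was read by laser-scanning cytometry and normalized to 20 uM Triacsin C.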

The target in experiment [5] is Ubiquitin carboxyl-terminal hydrolase 1 (Homo sapiens) (UniProt O94782). The experiment is described as follows: Inhibitors of USP1/UAF1: Pilot qHTS (AID 504865).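 Note: rhodamine fluorescence freed from ubiquitin-rhodamine substrate followed over time; top concentration of the series differs between compounds; % is set by controls: 0 for no effect and ±100 for the full control effect; nearly all actives have a fitted effect of over 35% in size.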 In short, it runs like this: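 USP1/UAF1 complex (1nM) preincubated with compound 15 min at room temperature, then Ub-Rho substrate (150nM final) added. Fluorescence read kinetically at 480/540 nm, 6 reads every 60 seconds. Buffer: 50mM HEPES pH 7.8, 0.5mM EDTA, 0.1 mg/ml BSA, 1mM TCEP, 0.01% Tween-20.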
Sequence of Ubiquitin carboxyl-terminal hydrolase 1 (Homo sapiens) (O94782 whole entry, looked up): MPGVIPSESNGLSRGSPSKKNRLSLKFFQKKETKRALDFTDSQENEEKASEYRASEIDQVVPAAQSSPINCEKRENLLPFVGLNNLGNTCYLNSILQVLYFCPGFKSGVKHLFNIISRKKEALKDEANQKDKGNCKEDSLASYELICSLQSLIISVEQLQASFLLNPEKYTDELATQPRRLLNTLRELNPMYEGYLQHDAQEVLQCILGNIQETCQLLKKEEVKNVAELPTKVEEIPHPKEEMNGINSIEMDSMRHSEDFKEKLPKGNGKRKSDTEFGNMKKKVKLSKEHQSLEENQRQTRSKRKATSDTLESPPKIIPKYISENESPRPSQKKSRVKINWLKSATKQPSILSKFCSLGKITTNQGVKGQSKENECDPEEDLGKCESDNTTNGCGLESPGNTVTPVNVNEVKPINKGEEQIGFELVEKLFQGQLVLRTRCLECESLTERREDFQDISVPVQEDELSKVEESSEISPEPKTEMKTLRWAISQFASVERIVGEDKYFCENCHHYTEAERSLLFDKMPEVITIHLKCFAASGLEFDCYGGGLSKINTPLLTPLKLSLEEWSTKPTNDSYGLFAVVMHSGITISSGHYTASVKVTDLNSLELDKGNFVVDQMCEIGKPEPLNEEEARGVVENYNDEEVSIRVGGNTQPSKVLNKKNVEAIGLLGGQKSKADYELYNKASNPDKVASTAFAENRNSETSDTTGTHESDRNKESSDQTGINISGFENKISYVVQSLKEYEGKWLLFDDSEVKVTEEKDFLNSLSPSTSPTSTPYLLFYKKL

[6] abbreviates: measured here: cell count channel max response.
Where [7] appears, read: measured here: lipid channel max response.

Sequence of Cytochrome P450 3A4 (Homo sapiens) (P08684 whole entry, looked up): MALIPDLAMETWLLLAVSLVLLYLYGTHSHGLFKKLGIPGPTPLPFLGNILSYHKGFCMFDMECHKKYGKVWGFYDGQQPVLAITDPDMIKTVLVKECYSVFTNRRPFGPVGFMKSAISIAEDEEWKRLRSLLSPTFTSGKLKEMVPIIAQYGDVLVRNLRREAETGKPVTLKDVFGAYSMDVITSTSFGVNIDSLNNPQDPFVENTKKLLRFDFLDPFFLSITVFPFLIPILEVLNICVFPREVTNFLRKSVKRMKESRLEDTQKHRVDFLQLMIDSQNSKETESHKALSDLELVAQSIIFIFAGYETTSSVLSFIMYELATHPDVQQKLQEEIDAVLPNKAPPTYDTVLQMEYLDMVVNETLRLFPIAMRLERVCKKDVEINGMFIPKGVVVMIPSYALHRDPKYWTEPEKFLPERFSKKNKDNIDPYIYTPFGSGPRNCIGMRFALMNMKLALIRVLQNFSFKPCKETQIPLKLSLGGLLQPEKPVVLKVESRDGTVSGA

As for `COc1ccc(-c2oc3c(CC=C(C)C)c(O[C@H]4OC(CO)C(O)C(O)C4O)cc(O)c3c(=O)c2O[C@@H]2OC(C)C(O)C(O)C2O)cc1` (stereo not given in full), the Potency entry in experiment [1], in experiment [2], in experiment [3] and in experiment [5] was “inactive” throughout. Further, the activity change, negative = inhibition in experiment [4] was 3.91% (inactive). In addition, the max response was 22% in experiment [4] (setting [6]) and 29.5% in experiment [4] (setting [7]).

With `NC(=O)c1ccc[n+]([C@@H]2OC(COP(=O)([O-])OP(=O)(O)OCC3OC(n4cnc5c(N)ncnc54)C(OP(=O)(O)O)C3O)C(O)C2O)c1` (stereo not given in full), the Potency result in experiment [1], in experiment [2], in experiment [3] and in experiment [5] was “inactive” each time. Also, the activity change, negative = inhibition in experiment [4] is 5.09% (inactive). The results for the max response in experiment [4] (setting [6]) and in experiment [4] (setting [7]) were 9.14% and 18.1%, respectively.

Regarding `CCC(CCC(C)C1CCC2C3CCC4CC(O)CC[C@@]4(C)C3CC[C@@]12C)C(C)C` (stereo not given in full), the Potency entry in experiment [1], in experiment [2], in experiment [3] and in experiment [5] was “inactive” in each case. Further, in experiment [4], the activity change, negative = inhibition was 7.69% (inactive). Also, the max response worked out at 1.31% in experiment [4] (setting [6]) and 10.4% in experiment [4] (setting [7]).

For `COC1C(O)C(O)C(O)C(O)C1O` (stereo not given), the Potency entry in experiment [1], in experiment [2], in experiment [3] and in experiment [5] was “inactive” each time. Moreover, the activity change, negative = inhibition in experiment [4] was 5.15% (inactive). The max response stood at 13.2% in experiment [4] (setting [6]) and 22.7% in experiment [4] (setting [7]).

For `COc1c(O)cc2c(c1O)C1OC(CO)C(O)[C@H](O)[C@H]1OC2=O` (stereo not given in full), the Potency entry in experiment [1], in experiment [2], in experiment [3] and in experiment [5] was “inactive” throughout. Also, the activity change, negative = inhibition in experiment [4] was 6.03% (inactive). In addition, the figures for the max response in experiment [4] (setting [6]) and in experiment [4] (setting [7]) were 7.39% and 14.2%, respectively.

For the compound `CC(C)CCCC(C)C1CCC2C3CC=C4CC(O)CC[C@@]4(C)C3CC[C@@]12C` (stereo not given in full), the Potency entry in experiment [1], in experiment [2], in experiment [3] and in experiment [5] was “inactive” in each case. In addition, the activity change, negative = inhibition in experiment [4] is 2.88% (inactive). In addition, the max response in experiment [4] (setting [6]) is -11.4%; in experiment [4] (setting [7]), -8.92%.

Consider `O=c1oc2ccccc2cc1O`, for which the Potency result in experiment [1], in experiment [2], in experiment [3] and in experiment [5] was “inactive” each time. Also, the activity change, negative = inhibition in experiment [4] is 6.16% (inactive). Also, the max response in experiment [4] (setting [6]) was 4.09%; in experiment [4] (setting [7]) it was 13.1%.

`COC1C(O)C(CO)OC1n1c(Br)nc2c(=O)[nH]c(N)nc21` (stereo not given): the Potency entry in experiment [1], in experiment [2], in experiment [3] and in experiment [5] was “inactive” in each case. For the same compound, the activity change, negative = inhibition in experiment [4] is 1.73% (inactive). Moreover, the max response came to 0.309% in experiment [4] (setting [6]) and 3.63% in experiment [4] (setting [7]).

As to `CC1=C(/C=C/C(C)=C/C=C/C(C)=C/C=C/C=C(C)/C=C/C=C(C)/C=C/C2=C(C)C(=O)C(O)CC2(C)C)C(C)(C)CC(O)C1=O` (stereo not given), the Potency entry in experiment [1], in experiment [2], in experiment [3] and in experiment [5] was “inactive” throughout. The activity change, negative = inhibition in experiment [4] was 2.55% (inactive). The max response was found to be 25.7% in experiment [4] (setting [6]) and 27.4% in experiment [4] (setting [7]).

Turning to `CCN(CC)Cc1ccc(Nc2ccnc3cc(Cl)ccc23)cc1O`, the Potency entry in experiment [1], in experiment [2], in experiment [3] and in experiment [5] was “inactive” in each case. In experiment [4], the activity change, negative = inhibition is -0.352% (inactive). In addition, the max response was determined as 18.7% in experiment [4] (setting [6]) and 21.7% in experiment [4] (setting [7]).

For the compound `CC1C(O)CC2C(C(=O)O)=CO[C@@H](O[C@H]3OC(CO)C(O)C(O)C3O)C21` (stereo not given in full), the Potency entry in experiment [1], in experiment [2], in experiment [3] and in experiment [5] was “inactive” each time. In addition, the activity change, negative = inhibition in experiment [4] is 4.54% (inactive). Moreover, the max response in experiment [4] (setting [6]) stood at 10.9%; in experiment [4] (setting [7]), 15.2%.

In the case of `CC(C)CCCC(C)C1CCC2C3CC[C@H]4CC(=O)CC[C@@]4(C)C3CC[C@@]12C` (stereo not given in full), the Potency entry in experiment [1], in experiment [2], in experiment [3] and in experiment [5] was “inactive” throughout. Also, the activity change, negative = inhibition in experiment [4] is 1.96% (inactive). The figures for the max response in experiment [4] (setting [6]) and in experiment [4] (setting [7]) were 8.57% and 10.7%, respectively.

As to `CCOc1ccc(C(=O)c2ccc(O)c(O)c2O)cc1`, the Potency result in experiment [1], in experiment [2], in experiment [3] and in experiment [5] was “inactive” in each case. Moreover, the activity change, negative = inhibition in experiment [4] was 4.84% (inactive). For the same compound, the max response is -5.66% in experiment [4] (setting [6]) and -2.36% in experiment [4] (setting [7]).

For the compound `COc1ccc(-c2coc3cc(O)ccc3c2=O)c(OC)c1O`, the Potency entry in experiment [1], in experiment [2], in experiment [3] and in experiment [5] was “inactive” throughout. In addition, the activity change, negative = inhibition in experiment [4] is -3.58% (inactive). For the same compound, the max response in experiment [4] (setting [6]) turned out to be 12.3%; in experiment [4] (setting [7]) it was 2.49%.

Regarding `CC(=O)O[C@@]1(C(C)=O)CCC2C3C=C(Cl)C4=CC(=O)C5CC5[C@@]4(C)C3CC[C@]21C` (stereo not given in full), the Potency entry in experiment [1], in experiment [2], in experiment [3] and in experiment [5] was “inactive” in each case. Moreover, in experiment [4], the activity change, negative = inhibition is 2.54% (inactive). In addition, the figures for the max response in experiment [4] (setting [6]) and in experiment [4] (setting [7]) were -3.69% and 0.864%, respectively.

Turning to `CCCCCC1C(=O)CCC1CC(=O)O` (stereo not given), the Potency entry in experiment [1], in experiment [2], in experiment [3] and in experiment [5] was “inactive” each time. Besides, the activity change, negative = inhibition in experiment [4] was 5.46% (inactive). Moreover, the max response is 21.6% in experiment [4] (setting [6]) and 28.3% in experiment [4] (setting [7]).

Turning to `CC1O[C@@H](Oc2c(-c3ccc(O)c(O)c3)oc3cc(O)cc(O)c3c2=O)C(O)C(O)C1O` (stereo not given in full), the Potency result in experiment [1], in experiment [2], in experiment [3] and in experiment [5] was “inactive” in each case. Besides, the activity change, negative = inhibition in experiment [4] is 10.2% (inactive). Besides, the max response in experiment [4] (setting [6]) amounted to 19.3%; in experiment [4] (setting [7]) it was 40.6%.

For `Cn1c(=O)[nH]c2nc[nH]c2c1=O`, the Potency result in experiment [1], in experiment [2], in experiment [3] and in experiment [5] was “inactive” throughout. Further, the activity change, negative = inhibition in experiment [4] is 5.61% (inactive). The max response was 14% in experiment [4] (setting [6]) and 22.4% in experiment [4] (setting [7]).

As to `O=C(Oc1cc(OC(=O)c2ccccc2)c2c(c1)OC(c1ccc(OC(=O)c3ccccc3)c(OC(=O)c3ccccc3)c1)[C@@H](OC(=O)c1ccccc1)C2)c1ccccc1` (stereo not given in full), the Potency entry in experiment [1], in experiment [2], in experiment [3] and in experiment [5] was “inactive” throughout. Further, the activity change, negative = inhibition in experiment [4] was -8.04% (inactive). Also, the max response was determined as 23.3% in experiment [4] (setting [6]) and 15.7% in experiment [4] (setting [7]).

For `C=C(C)C1COc2cc3oc(=O)ccc3cc2O1` (stereo not given), the Potency result in experiment [1], in experiment [2], in experiment [3] and in experiment [5] was “inactive” each time. Also, the activity change, negative = inhibition in experiment [4] was 14.3% (inactive). Also, the max response in experiment [4] (setting [6]) is 12.5%; in experiment [4] (setting [7]), 28.8%.

As to `Nc1nc2c(nc(Cl)n2C2OC(CO)C(O)C2O)c(=O)[nH]1` (stereo not given), the Potency result in experiment [1], in experiment [2], in experiment [3] and in experiment [5] was “inactive” each time. Besides, in experiment [4], the activity change, negative = inhibition was 3.5% (inactive). In addition, the max response in experiment [4] (setting [6]) was found to be 20%; in experiment [4] (setting [7]), 24.4%.

In the case of `O=c1cc(-c2ccccc2O)oc2cc(O)ccc12`, the Potency entry in experiment [1], in experiment [2], in experiment [3] and in experiment [5] was “inactive” each time. In addition, the activity change, negative = inhibition in experiment [4] was 8.08% (inactive). Besides, the max response was 28.6% in experiment [4] (setting [6]) and 40% in experiment [4] (setting [7]).

For `C[C@@H]1OC(OC2CC[C@@]3(C)C(CC[C@@]4(C)C3CC=C3C5CC(C)(C)CC[C@]5(C(=O)OC5OCC(O)[C@@H](O)[C@@H]5OC5O[C@@H](C)[C@H](O[C@H]6OC(CO)C(O)C(O)C6O)C(O)C5O)C(O)C[C@@]34C)C2(C)C)C(O)C(O)[C@H]1OC1OCC(O)C(O)[C@H]1O` (stereo not given in full), the Potency result in experiment [1], in experiment [2], in experiment [3] and in experiment [5] was “inactive” each time. The activity change, negative = inhibition in experiment [4] was 1.15% (inactive). Moreover, the values for the max response in experiment [4] (setting [6]) and in experiment [4] (setting [7]) were -28.2% and -26.8%, respectively.

For `CCCCCC(CC(=O)O)C(=O)O` (stereo not given), the Potency result in experiment [1], in experiment [2], in experiment [3] and in experiment [5] was “inactive” throughout. The activity change, negative = inhibition in experiment [4] was 12.5% (inactive). For the same compound, the max response in experiment [4] (setting [6]) was 21.4%; in experiment [4] (setting [7]), 35.2%.

Turning to `CC1=CC2C(C(C)C)CCC(C)(O)C2CC1` (stereo not given), the Potency result in experiment [1], in experiment [2], in experiment [3] and in experiment [5] was “inactive” in each case. In experiment [4], the activity change, negative = inhibition is -0.741% (inactive). For the same compound, the values for the max response in experiment [4] (setting [6]) and in experiment [4] (setting [7]) were -7.33% and -6.55%, respectively.
